Source: PubChem BioAssay (NCATS)
Results filed as inconclusive are left out. Activity calls are given as the source filed them. The call rests on the fitted dose curve; in most records, active means well fitted curve in the direction sought with a large enough effect; inconclusive means small, poorly fitted or top-dose-only effect, or another doubt; inactive means no such curve, though single readings can be large; an effect the other way counts as inactive or inconclusive.

Legend:
[1] = qHTS of pediatric cancer cell lines to identify multiple opportunities for drug repurposing: Primary screen for DAOY cells (AID 1347090); further: potency means the concentration at half of the fitted maximal effect; nearly all actives have a fitted effect of over 55% in size
Procedure, shortened: (§1)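 Viability measured as metabolically active cells via CellTiter-Glo luminescence following 48 hours of compound exposure, 11-point dilutions in confirmatory testing. 500-1,000 cells/well plated 5 hours before dosing; controls were DMSO and 2.3 µM bortezomib.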

[2] = qHTS of pediatric cancer cell lines to identify multiple opportunities for drug repurposing: Primary screen for A673 cells (AID 1347092); further: nearly all actives have a fitted effect of over 45% in size; further: potency means the concentration at half of the fitted maximal effect
Procedure, shortened: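 Cells are plated, rested 5 h, dosed by pintool, incubated 48 h, then lysed with CellTiter-Glo and read by luminescence. DMSO is the neutral control; bortezomib at 2.3 uM final is the positive control.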

[3] = qHTS of pediatric cancer cell lines to identify multiple opportunities for drug repurposing: Primary screen for SK-N-MC cells (AID 1347093); further: potency means the concentration at half of the fitted maximal effect
Procedure, shortened: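 Metabolically active cells were quantified by ATP-dependent luminescence (CellTiter-Glo, 15 min at room temperature) following 48 h treatment. Cells had been plated at 500-1,000 per well and settled for 5 h beforehand.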

[4] = qHTS of pediatric cancer cell lines to identify multiple opportunities for drug repurposing: Primary screen for Saos-2 cells (AID 1347097); further: nearly all actives have a fitted effect of over 40% in size; further: potency means the concentration at half of the fitted maximal effect
Procedure, shortened: (§2)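 Plated cells (500-1,000 per well, growth media) were allowed to settle for 5 hours, treated with compound dilutions for 48 hours, then lysed with CellTiter-Glo for 15 min at room temperature before luminescence reading.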

[5] = qHTS of pediatric cancer cell lines to identify multiple opportunities for drug repurposing: Primary screen for NB1643 cells (AID 1347099); further: nearly all actives have a fitted effect of over 50% in size; further: potency means the concentration at half of the fitted maximal effect
Procedure, shortened: as §2

[6] = qHTS of pediatric cancer cell lines to identify multiple opportunities for drug repurposing: Primary screen for LAN-5 cells (AID 1347100); further: potency means the concentration at half of the fitted maximal effect
Procedure, shortened: (§3)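 Viability after 48 h compound treatment at 37C, 500-1,000 cells/well, read as ATP luminescence with CellTiter-Glo. Primary screens used 11-point (MIPE, 0.78 nM-46 µM) or 8-point (NPC, 0.59 nM-46 µM) final concentrations; follow-up screens used 11-point dilutions.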

[7] = qHTS of pediatric cancer cell lines to identify multiple opportunities for drug repurposing: Primary screen for BT-12 cells (AID 1347101); further: nearly all actives have a fitted effect of over 25% in size; further: potency means the concentration at half of the fitted maximal effect
Procedure, shortened: (§4)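 Cells (500-1,000/well) rested 5 h, then received compounds for 48 h; metabolically active cells were measured by CellTiter-Glo luminescence. Final concentrations spanned up to 46 µM (MIPE, 11-point) or 0.59 nM-46 µM (NPC, 8-point) in primary screens, 11-point in follow-ups.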

[8] = qHTS of pediatric cancer cell lines to identify multiple opportunities for drug repurposing: Primary screen for OHS-50 cells (AID 1347103); further: nearly all actives have a fitted effect of over 40% in size; further: potency means the concentration at half of the fitted maximal effect
Procedure, shortened: as §4

[9] = qHTS of pediatric cancer cell lines to identify multiple opportunities for drug repurposing: Primary screen for TC32 cells (AID 1347089); further: nearly all actives have a fitted effect of over 60% in size
Procedure, shortened: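 Measured quantity: luminescence from CellTiter-Glo, reflecting metabolically active TC32 cells following 48 h of compound. Curves came straight from multi-point titrations, with 8 or 11 points in primary and 11 in confirmatory screening.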

[10] = qHTS of pediatric cancer cell lines to identify multiple opportunities for drug repurposing: Primary screen for NB-EBc1 cells (AID 1347095); further: potency means the concentration at half of the fitted maximal effect
Procedure, shortened: as §2

[11] = qHTS of pediatric cancer cell lines to identify multiple opportunities for drug repurposing: Primary screen for SK-N-SH cells (AID 1347098); further: nearly all actives have a fitted effect of over 65% in size; further: potency means the concentration at half of the fitted maximal effect
Procedure, shortened: as §4

[12] = qHTS of pediatric cancer cell lines to identify multiple opportunities for drug repurposing: Primary screen for BT-37 cells (AID 1347094); further: potency means the concentration at half of the fitted maximal effect
Procedure, shortened: as §2

[13] = qHTS of pediatric cancer cell lines to identify multiple opportunities for drug repurposing: Primary screen for U-2 OS cells (AID 1347096); further: nearly all actives have a fitted effect of over 50% in size
Procedure, shortened: as §3

[14] = qHTS of pediatric cancer cell lines to identify multiple opportunities for drug repurposing: Primary screen for Rh18 cells (AID 1347102); further: nearly all actives have a fitted effect of over 65% in size; further: potency means the concentration at half of the fitted maximal effect
Procedure, shortened: as §3

[15] = qHTS of pediatric cancer cell lines to identify multiple opportunities for drug repurposing: Primary screen for SJ-GBM2 cells (AID 1347091); further: potency means the concentration at half of the fitted maximal effect
Procedure, shortened: as §1

[16] = qHTS of pediatric cancer cell lines to identify multiple opportunities for drug repurposing: Primary screen for RD cells (AID 1347104); further: nearly all actives have a fitted effect of over 55% in size; further: potency means the concentration at half of the fitted maximal effect
Procedure, shortened: as §2

[17] = qHTS of pediatric cancer cell lines to identify multiple opportunities for drug repurposing: Primary screen for MG 63 (6-TG R) cells (AID 1347105); further: nearly all actives have a fitted effect of over 50% in size; further: potency means the concentration at half of the fitted maximal effect
Procedure, shortened: as §2

Measured: Potency

O=c1c(-c2ccccc2)c1-c1ccccc1
active: [1] 21.1 µM | [2] 8.41 µM | [3] 6.68 µM | [4] 11.9 µM | [5] 8.41 µM | [6] 18.8 µM | [7] 5.5 µM | [8] 13.8 µM

C#C[C@]1(O)CC[C@H]2[C@@H]3CCc4cc(OC5CCCC5)ccc4[C@H]3CC[C@@]21C
active: [11] 17.2 µM | [8] 19.5 µM
inactive: [9] | [10]

CCCSS/C(CCO)=C(\C)N(C=O)Cc1cnc(C)nc1N
inactive: [12] | [13] | [7] | [14]
active: [3] 15 µM | [10] 16.8 µM | [8] 21.9 µM

Cc1ccccc1C(=O)Nc1ccc(C(=O)N2CCCC(N(C)C)c3ccccc32)cc1 (stereo unspecified)
active: [2] 8.41 µM | [3] 6.68 µM | [10] 2.99 µM | [4] 6.68 µM | [6] 18.8 µM | [8] 21.9 µM
inactive: [9] | [13]

CCCCCCC[N+](CC)(CC)CCCCc1ccc(Cl)cc1
active: [1] 26.6 µM | [15] 10.6 µM | [2] 3.35 µM | [3] 3.35 µM | [12] 8.71 µM | [10] 10.6 µM | [4] 6.68 µM | [11] 19.4 µM | [5] 13.3 µM | [6] 2.99 µM | [7] 7.77 µM | [14] 11.9 µM | [8] 3.89 µM | [16] 13.3 µM

CN(C/C=C/c1ccccc1)Cc1cccc2ccccc12
active: [4] 23.7 µM | [8] 27.6 µM
inactive: [9] | [13] | [5] | [14] | [16]

CC(=O)N/N=C/c1ccc([N+](=O)[O-])o1
inactive: [15] | [13]

Oc1c(I)cc(Cl)c2cccnc12
active: [15] 18.8 µM | [2] 21.1 µM | [11] 27.3 µM | [8] 21.9 µM | [17] 21.1 µM

O=C(OCC(O)CO)c1ccccc1Nc1ccnc2cc(Cl)ccc12 (stereo unspecified)
active: [4] 23.7 µM
inactive: [9] | [2] | [10] | [13] | [11] | [5] | [6] | [14] | [17]

Oc1ccc(Cl)cc1Sc1cc(Cl)ccc1O
active: [1] 21.1 µM | [15] 13.3 µM | [12] 21.9 µM | [10] 15 µM | [4] 15 µM | [5] 18.8 µM | [6] 18.8 µM | [7] 19.5 µM | [16] 23.7 µM
inactive: [13]

CCOc1ccc(Cc2nccc3cc(OCC)c(OCC)cc23)cc1OCC
active: [1] 21.1 µM | [7] 6.17 µM | [8] 7.77 µM
inactive: [17]

COc1ccc(/C=C/C(=O)c2ccc(OC)cc2OC)cc1
active: [11] 19.4 µM | [6] 21.1 µM
inactive: [9] | [13] | [17]

CN(C)/N=N/c1nc[nH]c1C(N)=O
active: [3] 2.66 µM | [8] 1.74 µM
not listed: [1] | [5] | [9] | [12] | [16] | [17]
inactive: all other assays above

NC(=O)C(=O)N/N=C/c1ccc([N+](=O)[O-])o1
active: [5] 21.1 µM | [6] 29.9 µM
inactive: [9] | [15]

C=C(CC)C(=O)c1ccc(OCC(=O)O)c(Cl)c1Cl
active: [3] 18.8 µM | [10] 21.1 µM | [11] 17.2 µM
inactive: [15] | [14] | [8]

CC(C)(C)CC(C)(C)c1ccc(O)c(Cc2ccc(Cl)cc2Cl)c1
active: [10] 13.3 µM | [4] 16.8 µM | [6] 21.1 µM | [8] 24.6 µM | [17] 26.6 µM
inactive: [9]
